Experimental data from the supplement of paper PMC8728848.
Many of the other results were omitted from the sample, so the strongest signals are more common in it than they were.

Experiments:
Assay in all cases: glycan array binding signal (z-score within array); higher = stronger binding
Details in all cases: glycan notation: IUPAC condensed, linker removed
[1] = target: Fuc(a1-2)Gal(b1-4)GlcNAc(b1-2)Man(a1-3)[Fuc(a1-2)Gal(b1-4)GlcNAc(b1-2)Man(a1-6)]Man(b1-4)GlcNAc(b1-4)GlcNAc
How it was run: (§1)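 Glycan array data came from 3228 arrays in the Consortium for Functional Glycomics database, and only arrays with an available protein sequence were kept. Glycan names were put into IUPAC-condensed notation, and columns mapping to the same glycan were averaged. The binding signal is a within-array Z-score, averaged across arrays of one protein sequence run at different concentrations or buffers and across linkers. A negative Z-score can be read as non-binding.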

[2] = target: Fuc(a1-2)Gal(b1-4)GlcNAc(b1-2)[Fuc(a1-2)Gal(b1-4)GlcNAc(b1-4)]Man(a1-3)[Fuc(a1-2)Gal(b1-4)GlcNAc(b1-2)Man(a1-6)]Man(b1-4)GlcNAc(b1-4)GlcNAc
How it was run: as §1

[3] = target: Fuc(a1-2)Gal(b1-4)GlcNAc(b1-3)Gal(b1-4)GlcNAc
How it was run: as §1

[4] = target: Fuc(a1-2)[Gal(a1-3)]Gal
How it was run: as §1

[5] = target: Fuc(a1-2)[Gal(a1-3)]Gal(b1-3)GalNAc(b1-3)Gal(a1-4)Gal(b1-4)Glc
How it was run: as §1

[6] = target: Fuc(a1-3)[Gal(b1-4)]GlcNAc
How it was run: as §1

[7] = target: Gal(a1-3)Gal
How it was run: as §1

[8] = target: Gal(a1-4)Gal(b1-4)GlcNAc(b1-2)Man(a1-3)[Gal(a1-4)Gal(b1-4)GlcNAc(b1-2)Man(a1-6)]Man(b1-4)GlcNAc(b1-4)GlcNAc
How it was run: as §1

[9] = target: Gal(b1-3)GlcNAc(b1-2)Man(a1-3)[Gal(b1-3)GlcNAc(b1-2)Man(a1-6)]Man(b1-4)GlcNAc(b1-4)GlcNAc
How it was run: as §1

[10] = target: Gal(b1-3)GlcNAc(b1-3)Gal(b1-3)GlcNAc
How it was run: as §1

[11] = target: Gal(b1-3)GlcNAc(b1-3)Gal(b1-4)GlcNAc(b1-2)Man(a1-3)[Gal(b1-3)GlcNAc(b1-3)Gal(b1-4)GlcNAc(b1-2)Man(a1-6)]Man(b1-4)GlcNAc(b1-4)GlcNAc
How it was run: as §1

[12] = target: Gal(b1-3)[Fuc(a1-4)]GlcNAc
How it was run: as §1

[13] = target: Gal(b1-4)GlcNAc(b1-2)Man(a1-3)Man(b1-4)GlcNAc(b1-4)GlcNAc
How it was run: as §1

[14] = target: Gal(b1-4)GlcNAc(b1-2)Man(a1-3)[Gal(b1-4)GlcNAc(b1-2)Man(a1-6)]Man(b1-4)GlcNAc(b1-4)GlcNAc
How it was run: as §1

[15] = target: Gal(b1-4)GlcNAc(b1-2)Man(a1-3)[Gal(b1-4)GlcNAc(b1-2)Man(a1-6)]Man(b1-4)GlcNAc(b1-4)[Fuc(a1-6)]GlcNAc
How it was run: as §1

[16] = target: Gal(b1-4)GlcNAc(b1-2)Man(a1-3)[Gal(b1-4)GlcNAc(b1-2)Man(a1-6)][GlcNAc(b1-4)]Man(b1-4)GlcNAc(b1-4)[Fuc(a1-6)]GlcNAc
How it was run: as §1

[17] = target: Gal(b1-4)GlcNAc(b1-2)Man(a1-3)[GlcNAc(b1-2)Man(a1-6)]Man(b1-4)GlcNAc(b1-4)GlcNAc
How it was run: as §1

[18] = target: Gal(b1-4)GlcNAc(b1-2)Man(a1-3)[Man(a1-6)]Man(b1-4)GlcNAc(b1-4)GlcNAc
How it was run: as §1

[19] = target: Gal(b1-4)GlcNAc(b1-2)[Gal(b1-4)GlcNAc(b1-4)]Man(a1-3)[GlcNAc(b1-4)][Gal(b1-4)GlcNAc(b1-2)[Gal(b1-4)GlcNAc(b1-6)]Man(a1-6)]Man(b1-4)GlcNAc(b1-4)GlcNAc
How it was run: as §1

[20] = target: Gal(b1-4)GlcNAc(b1-2)[Gal(b1-4)GlcNAc(b1-6)]Man(a1-6)[Gal(b1-4)GlcNAc(b1-2)Man(a1-3)]Man(b1-4)GlcNAc(b1-4)GlcNAc
How it was run: as §1

[21] = target: Gal(b1-4)GlcNAc(b1-2)[Gal(b1-4)GlcNAc(b1-6)]Man(a1-6)[Gal(b1-4)GlcNAc(b1-2)Man(a1-3)]Man(b1-4)GlcNAc(b1-4)[Fuc(a1-6)]GlcNAc
How it was run: as §1

[22] = target: Gal(b1-4)GlcNAc(b1-3)Gal(b1-4)GlcNAc(b1-3)Gal(b1-4)GlcNAc
How it was run: as §1

[23] = target: Gal6S(b1-4)GlcNAc6S
How it was run: as §1

[24] = target: GalNAc(a1-3)GalNAc
How it was run: as §1

[25] = target: GalNAc(a1-3)GalNAc(b1-3)Gal(a1-4)Gal(b1-4)GlcNAc
How it was run: as §1

[26] = target: GalNAc(b1-6)GalNAc
How it was run: as §1

[27] = target: GlcA(b1-3)GlcNAc
How it was run: as §1

[28] = target: GlcA3S(b1-3)Gal(b1-4)GlcNAc(b1-2)Man
How it was run: as §1

[29] = target: GlcNAc(b1-3)Gal(b1-4)Glc
How it was run: as §1

[30] = target: GlcNAc(b1-3)Gal(b1-4)GlcNAc(b1-3)GalNAc
How it was run: as §1

[31] = target: GlcNAc(b1-4)GlcNAc(b1-4)GlcNAc
How it was run: as §1

[32] = target: Man(a1-3)[Man(a1-6)]Man(a1-6)[Man(a1-2)Man(a1-3)]Man(b1-4)GlcNAc(b1-4)GlcNAc
How it was run: as §1

[33] = target: Man(a1-3)[Man(a1-6)]Man(a1-6)[Man(a1-3)]Man
How it was run: as §1

[34] = target: Man(a1-3)[Man(a1-6)]Man(a1-6)[Man(a1-3)]Man(b1-4)GlcNAc(b1-4)GlcNAc
How it was run: as §1

[35] = target: Man(a1-3)[Man(a1-6)]Man(b1-4)GlcNAc(b1-4)[Fuc(a1-6)]GlcNAc
How it was run: as §1

[36] = target: Neu5Ac(a2-3)Gal(b1-3)GlcNAc(b1-2)Man(a1-3)[Neu5Ac(a2-3)Gal(b1-3)GlcNAc(b1-2)Man(a1-6)]Man(b1-4)GlcNAc(b1-4)GlcNAc
How it was run: as §1

[37] = target: Neu5Ac(a2-3)Gal(b1-3)GlcNAc(b1-3)Gal(b1-3)GlcNAc
How it was run: as §1

[38] = target: Neu5Ac(a2-3)Gal(b1-3)GlcNAc(b1-6)GalNAc
How it was run: as §1

[39] = target: Neu5Ac(a2-6)Gal
How it was run: as §1

[40] = target: Neu5Ac(a2-6)Gal(b1-4)Glc
How it was run: as §1

[41] = target: Neu5Ac(a2-6)Gal(b1-4)GlcNAc
How it was run: as §1

[42] = target: Neu5Ac(a2-6)Gal(b1-4)GlcNAc(b1-2)Man(a1-6)[Gal(b1-4)GlcNAc(b1-2)Man(a1-3)]Man(b1-4)GlcNAc(b1-4)GlcNAc
How it was run: as §1

[43] = target: Neu5Ac(a2-6)Gal(b1-4)GlcNAc(b1-3)Gal(b1-4)GlcNAc(b1-3)Gal(b1-4)GlcNAc
How it was run: as §1

[44] = target: Neu5Ac(a2-6)Gal(b1-4)GlcNAc(b1-6)[Gal(b1-3)]GalNAc
How it was run: as §1

[45] = target: Neu5Ac(a2-8)Neu5Ac
How it was run: as §1

[46] = target: Neu5Ac(a2-8)Neu5Ac(a2-3)Gal(b1-4)GlcNAc
How it was run: as §1

[47] = target: Neu5Ac(a2-8)Neu5Ac(a2-8)Neu5Ac(a2-8)Neu5Ac(a2-3)[GalNAc(b1-4)]Gal(b1-4)Glc
How it was run: as §1

[48] = target: Neu5Gc(a2-3)Gal(b1-4)GlcNAc(b1-3)Gal(b1-4)GlcNAc(b1-2)Man(a1-3)[Neu5Gc(a2-3)Gal(b1-4)GlcNAc(b1-3)Gal(b1-4)GlcNAc(b1-2)Man(a1-6)]Man(b1-4)GlcNAc(b1-4)GlcNAc
How it was run: as §1

[49] = target: Neu5Gc(a2-8)Neu5Gc(a2-3)Gal(b1-4)GlcNAc
How it was run: as §1

B1: BDCA-2 (Homo sapiens), Q8WTT0 (protein)
chain: MVPEEEPQDREKGLWWFQLKVWSMAVVSILLLSVCFTVSSVVPHNFMYSKTVKRLSKLREYQQYHPSLTCVMEGKDIEDWSCCPTPWTSFQSSCYFISTGMQSWTKSQKNCSVMGADLVVINTREEQDFIIQNLKRNSSYFLGLSDPGGRRHWQWVDQTPYNENVTFWHSGEPNNLDERCAIINFRSSEEWGWNDIHCHVPQKSICKMKKIYI
Question: B1 was tested. Which “glycan array binding signal (z-score)” value [1] did it give?
Answer: -0.085

Question: And the “glycan array binding signal (z-score)” value [2]?
Answer: -0.163

Question: And the “glycan array binding signal (z-score)” value [3]?
Answer: -0.038

Question: And the “glycan array binding signal (z-score)” value [4]?
Answer: -0.099

Question: And the “glycan array binding signal (z-score)” value [5]?
Answer: -0.11

Question: And the “glycan array binding signal (z-score)” value [6]?
Answer: -0.224

Question: What about the “glycan array binding signal (z-score)” value [7] of the same binder?
Answer: -0.284

Question: And the “glycan array binding signal (z-score)” value [8]?
Answer: 8.11

Question: And the “glycan array binding signal (z-score)” value [9]?
Answer: 7.94

Question: What about the “glycan array binding signal (z-score)” value [10] of the same binder?
Answer: -0.16

Question: And the “glycan array binding signal (z-score)” value [11]?
Answer: -0.163

Question: What about the “glycan array binding signal (z-score)” value [12] of the same binder?
Answer: -0.188

Question: And the “glycan array binding signal (z-score)” value [13]?
Answer: 5.76

Question: What about the “glycan array binding signal (z-score)” value [14] of the same binder?
Answer: 8.18

Question: What about the “glycan array binding signal (z-score)” value [15] of the same binder?
Answer: 3.64

Question: And the “glycan array binding signal (z-score)” value [16]?
Answer: 3.96

Question: And the “glycan array binding signal (z-score)” value [17]?
Answer: 6.87

Question: What about the “glycan array binding signal (z-score)” value [18] of the same binder?
Answer: 3.54

Question: What about the “glycan array binding signal (z-score)” value [19] of the same binder?
Answer: -0.146

Question: What about the “glycan array binding signal (z-score)” value [20] of the same binder?
Answer: 6.95

Question: And the “glycan array binding signal (z-score)” value [21]?
Answer: 8.21

Question: What about the “glycan array binding signal (z-score)” value [22] of the same binder?
Answer: -0.237

Question: What about the “glycan array binding signal (z-score)” value [23] of the same binder?
Answer: -0.168

Question: What about the “glycan array binding signal (z-score)” value [24] of the same binder?
Answer: -0.119

Question: What about the “glycan array binding signal (z-score)” value [25] of the same binder?
Answer: -0.114

Question: And the “glycan array binding signal (z-score)” value [26]?
Answer: -0.153

Question: And the “glycan array binding signal (z-score)” value [27]?
Answer: -0.153

Question: What about the “glycan array binding signal (z-score)” value [28] of the same binder?
Answer: -0.151

Question: What about the “glycan array binding signal (z-score)” value [29] of the same binder?
Answer: 0.173

Question: And the “glycan array binding signal (z-score)” value [30]?
Answer: -0.167

Question: And the “glycan array binding signal (z-score)” value [31]?
Answer: -0.228

Question: And the “glycan array binding signal (z-score)” value [32]?
Answer: -0.087

Question: What about the “glycan array binding signal (z-score)” value [33] of the same binder?
Answer: -0.163

Question: And the “glycan array binding signal (z-score)” value [34]?
Answer: -0.184

Question: And the “glycan array binding signal (z-score)” value [35]?
Answer: -0.173

Question: What about the “glycan array binding signal (z-score)” value [36] of the same binder?
Answer: -0.169

Question: What about the “glycan array binding signal (z-score)” value [37] of the same binder?
Answer: -0.196

Question: And the “glycan array binding signal (z-score)” value [38]?
Answer: -0.169

Question: What about the “glycan array binding signal (z-score)” value [39] of the same binder?
Answer: -0.173

Question: What about the “glycan array binding signal (z-score)” value [40] of the same binder?
Answer: -0.252

Question: What about the “glycan array binding signal (z-score)” value [41] of the same binder?
Answer: -0.282

Question: And the “glycan array binding signal (z-score)” value [42]?
Answer: 11.8

Question: What about the “glycan array binding signal (z-score)” value [43] of the same binder?
Answer: -0.186

Question: What about the “glycan array binding signal (z-score)” value [44] of the same binder?
Answer: -0.164

Question: What about the “glycan array binding signal (z-score)” value [45] of the same binder?
Answer: -0.243

Question: And the “glycan array binding signal (z-score)” value [46]?
Answer: -0.192

Question: And the “glycan array binding signal (z-score)” value [47]?
Answer: -0.318

Question: And the “glycan array binding signal (z-score)” value [48]?
Answer: -0.153

Question: What about the “glycan array binding signal (z-score)” value [49] of the same binder?
Answer: -0.189
